# Screening results from PubChem.
# USP17 block = inhibitors of human USP17 deubiquitinase. A8MUK1. purified USP17, Ub-rhodamine cleavage fluorescence, 3 h. inhibition, % at 50 µM. actives 6.5% (n = 47,000)
# USP8 block = blocks human USP8 ubiquitin-rhodamine cleavage; actives 4.2% (n = 47,000); inhibition, % at 20 µM; AID 1645853; P40818; purified USP8, Ub-rhodamine cleavage fluorescence, 30 min
# OTUD3 block = inhibitors of human OTUD3 deubiquitinase; Q5T2D3; purified OTUD3, Ub-rhodamine fluorescence, 2 h; inhibition, % at 25 µM; actives 0.7% (n = 47,000); AID 1645858
# USP28 block = inhibitors of human USP28 deubiquitinase. purified USP28, Ub-rhodamine cleavage fluorescence, 30 min. inhibition, % at 25 µM. actives 3% (n = 47,000). AID 1645857
# Target sequence (Q96RU2 whole entry, looked up): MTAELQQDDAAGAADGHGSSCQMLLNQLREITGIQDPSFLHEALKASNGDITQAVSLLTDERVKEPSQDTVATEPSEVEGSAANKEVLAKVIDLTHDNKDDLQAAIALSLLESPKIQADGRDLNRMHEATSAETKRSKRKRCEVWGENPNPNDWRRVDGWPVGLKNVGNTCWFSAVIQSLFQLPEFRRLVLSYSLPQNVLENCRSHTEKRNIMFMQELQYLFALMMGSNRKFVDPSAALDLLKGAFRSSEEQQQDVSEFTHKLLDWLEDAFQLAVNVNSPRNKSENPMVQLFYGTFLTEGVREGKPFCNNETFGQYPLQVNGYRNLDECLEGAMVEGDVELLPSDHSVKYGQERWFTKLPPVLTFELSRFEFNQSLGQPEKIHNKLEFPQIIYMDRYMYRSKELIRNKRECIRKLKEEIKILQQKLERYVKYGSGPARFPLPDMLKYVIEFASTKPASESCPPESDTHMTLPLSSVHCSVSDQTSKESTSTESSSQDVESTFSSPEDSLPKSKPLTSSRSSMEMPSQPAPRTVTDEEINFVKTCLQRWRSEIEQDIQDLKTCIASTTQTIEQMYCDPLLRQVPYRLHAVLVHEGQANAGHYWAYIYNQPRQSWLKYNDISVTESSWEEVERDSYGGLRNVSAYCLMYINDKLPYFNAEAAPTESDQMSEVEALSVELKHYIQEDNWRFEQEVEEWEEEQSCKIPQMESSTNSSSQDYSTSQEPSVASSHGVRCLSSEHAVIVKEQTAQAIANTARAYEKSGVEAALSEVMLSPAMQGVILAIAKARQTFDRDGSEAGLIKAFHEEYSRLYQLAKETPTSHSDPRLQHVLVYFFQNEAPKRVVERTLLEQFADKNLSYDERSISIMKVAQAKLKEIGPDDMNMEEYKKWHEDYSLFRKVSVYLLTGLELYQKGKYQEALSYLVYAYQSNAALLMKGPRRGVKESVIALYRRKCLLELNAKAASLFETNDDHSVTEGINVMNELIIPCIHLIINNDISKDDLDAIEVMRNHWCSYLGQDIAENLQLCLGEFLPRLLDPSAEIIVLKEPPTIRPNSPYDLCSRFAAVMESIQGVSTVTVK
# USP30 block = inhibitors of human USP30 deubiquitinase | AID 1645860 | purified USP30, Ub-rhodamine cleavage fluorescence | actives 5.3% (n = 47,000) | inhibition, % at 25 µM
# The depositor's hits bear a star; i = inactive; . = no result given. Rows were chosen to be rich in hits. Some 13% of all compounds tested hit in one or more screens of this group. No stated cut-off is given here; in the data, active means inhibition above about 30%; inactive means the rest.
SMILES,USP17 block,USP8 block,OTUD3 block,USP28 block,USP30 block
COc1ccc(CCNC(=O)c2c(N)n(-c3cccc(F)c3)c3nc4ccccc4nc23)cc1,38.4*,35.9*,-58.6,-26.2,-101.8
Cc1ccc(Cl)cc1NC(=O)CSc1nc2cn(C)nc2c(=O)n1CC1CC1,67.7*,61.2*,37.7*,28.2,54.3*
c1cncc(-c2cnc3sc(NC4CCCCC4)nn23)c1,34.6*,21.9,10.9,11.7,24.6
COC(=O)c1ccc(NC(=O)C[n+]2cc(-c3ccc(Cl)cc3)n3c2CCC3)cc1,-14.6,-0.1,1.9,5.6,21.3
CN1CC[C@@H]2Oc3ccccc3S(=O)(=O)N(Cc3ccccc3)[C@H]2CC1,-19.2,-1.3,-14.7,-15.3,-65.7
CCOc1ccccc1NC(=O)Cn1c(=O)n(CCC(=O)NC2CCCC2)c(=O)c2ccccc21,41.4*,25.7,16.7,5.3,7.8
Cc1ccc(CNC(=O)c2ccc3c(=O)nc4c(-c5ccccc5F)n[nH]n4c3c2)cc1,34.8*,5.9,13.2,0.4,5.8
Cc1ccc(S(=O)(=O)N2CCC(C(=O)Nc3nnc(C)o3)CC2)cc1,2.6,-8.2,5.6,0.1,1.3
COc1cccc(NC(=O)Cn2c(C(F)(F)F)nc3ccccc32)c1,-9.4,0.2,1.0,.,.
Cc1ccc(NC(=O)c2nnn(-c3cccc(F)c3)c2C)cc1,5.4,7.9,0.2,9.5,42.7*
Cc1cc(C)cc(NC(=O)NC2CCN(c3nc4cccnc4n(C)c3=O)CC2)c1,-10.9,-12.8,-9.5,-9.4,-28.2
Cc1cc(C)n2ncc(C(=O)NCCc3ccc(Cl)cc3)c2n1,-5.0,-31.8,-6.3,30.1*,-11.5
Cc1ccc(-c2cc3c(=O)n(Cc4noc(CN5CCCCC5C)n4)ccn3n2)cc1 (configuration not stated),-16.3,-10.0,-17.0,-14.8,-73.2
CC(C)c1ccc(NC(=O)c2ccc(C3Nc4ccccc4S(=O)(=O)N3)cc2)cc1 (configuration not stated),64.8*,-2.6,-0.5,20.6,50.5*
CC1(C)Cc2nc3oc4c(NCCc5ccccc5)ncnc4c3cc2CO1,.,-13.1,-14.6,-6.2,-15.7
CN1C(=O)COc2ccccc2CCCC[C@@H]2[C@H]1CCCN2C(=O)c1cnccn1,-5.8,-2.8,-8.3,-11.5,-0.3
CCCc1cc(C2CCCN2C(=O)c2cc(C3CCCCC3)no2)no1 (configuration not stated),2.7,-6.4,4.7,7.0,20.1
O=C(c1ccc2c(=O)n3c(nc2c1)CCCC3)N1CCC2(CC1)OCCO2,10.0,7.8,9.7,10.0,30.9*
CCc1cccc(C)c1NC(=O)CS(=O)(=O)Cc1nc(-c2ccc(C)cc2)oc1C,5.3,10.8,-0.1,-2.1,-4.7
COc1cccc(C(=O)N2CCCC(c3[nH]nc4nccnc34)C2)c1 (configuration not stated),7.8,9.7,0.7,5.2,9.5
NC(=O)c1ccc(NC(=O)CCCC2=NS(=O)(=O)c3ccccc3N2)cc1,-12.3,-17.7,-6.3,-12.2,-23.1
CC1Cc2ccccc2N1C(=O)Cn1c(=O)cc(O)c2ccccc21 (configuration not stated),-7.3,-12.4,-5.7,56.6*,2.3
Cc1ccc2c(C)nc(Nc3ncc4c(n3)CC(c3ccco3)CC4=O)nc2c1 (configuration not stated),58.9*,60.9*,25.2,28.8,38.2*
COc1ccc(CNS(=O)(=O)c2ccc3[nH]c(=O)ccc3c2)cc1,46.9*,0.9,0.6,.,.
COc1ccc(Cl)cc1NC(=O)Cn1c(=O)n(CCC(=O)NC2CCCC2)c(=O)c2ccccc21,8.9,24.3,6.5,0.2,-17.4
Cc1ccc(NC(=O)c2cc(CN3CCCC3)on2)cc1C,.,-8.6,-4.6,4.8,-24.3
Cc1nc(NCc2ccco2)nc2c1COCC21CCN(C(=O)NC(C)C)C1 (configuration not stated),-12.2,-46.9,-5.6,-11.6,-37.9
O=C(c1nc(-c2cccc3[nH]ccc23)no1)N1CCCC1,40.6*,1.0,5.8,6.2,48.5*
Cc1ccc(N2CC(c3nc(-c4ccc5oc(C)nc5c4)no3)CC2=O)cc1 (configuration not stated),3.1,-4.4,-4.4,-1.0,-0.4
CCc1c(Cl)c(O)c(Cl)c(O)c1C(=O)O[C@H]1C(C)O[C@@H](OC/C2=C\C=C\CC(O)/C(C)=C/C(CC)C(O[C@@H]3OC(C)(C)[C@H](O)C(OC(=O)C(C)C)[C@@H]3O)/C(C)=C/C(C)=C/CC(C(C)O)OC2=O)[C@@H](OC)C1O (some centres not stated),2.4,2.0,32.0*,85.1*,91.4*
